Experimental data from PubChem BioAssay (EPA / NIEHS).
Calls of active or inactive are those of the source. The calls were made as follows: active = hit-call score of the fitted dose curve at least 0.9, where 1 is the maximum; inactive = score below 0.9.

assay: ATG_TA_CIS: Attagene CIS-FACTORIAL HepG2 Assay for human TA Basal Promoter (AID 2282964); conditions: HepG2 Attagene CIS-factorial TA basal promoter reporter; actives raise or lower the signal
Outline: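 Background-control readout: TA basal promoter reporter mRNA, fitted in both directions relative to DMSO. Measured by RT-PCR and capillary electrophoresis 24 hours after treating HepG2 human liver cells transiently carrying multiplexed cis-regulated reporter constructs.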

SMILES	outcome	AC50
CCNc1cccc(C)c1	inactive	–
COc1cccc2c1C(=O)c1c(O)c3c(c(O)c1C2=O)C[C@@](O)(C(=O)CO)C[C@@H]3O[C@H]1C[C@H](N)[C@H](O)[C@H](C)O1	inactive	–
CN[C@H]1CC[C@@H](c2ccc(Cl)c(Cl)c2)c2ccc(S(N)(=O)=O)cc21	inactive	–
O=c1c(O)c(-c2ccc(O)c(O)c2)oc2cc(O)cc(O)c12	inactive	–
NCC1(Cc2noc(=O)[nH]2)CCCCC1	inactive	–
Oc1ccc2ccccc2c1N=Nc1ccccc1	inactive	–
Cc1ccccc1Cl	inactive	–
C[C@]12C=CC(=O)C=C1CC[C@@H]1[C@@H]2C(=O)C[C@@]2(C)[C@H]1CC[C@]2(O)C(=O)CO	inactive	–
COc1cc(C=O)ccc1O	inactive	–
CCCCCCCCCCC	inactive	–
Cc1cccc(C)c1O	inactive	–
CCCCC(CC)COC(=O)CC(C(=O)OCC(CC)CCCC)S(=O)(=O)O (stereo not given)	inactive	–
CC(=O)OCCOCCOCCOC(C)=O	inactive	–
CC1=C(/C=C/C(C)=C/C=C/C(C)=C/CO)C(C)(C)CCC1	inactive	–
CC(C)(C)c1cc(O)c(C(C)(C)C)cc1O	–	42.2 µM (active)
CNC(=O)[C@H]1O[C@@H](n2cnc3c(NCc4cc(Cl)ccc4OCc4cc(C)no4)ncnc32)[C@H](O)[C@@H]1N	inactive	–
COc1cc(S(=O)(=O)O)c(C)cc1N=Nc1c(O)ccc2cc(S(=O)(=O)O)ccc12	inactive	–
CC(=O)C(C)=CC1C(C)=CCCC1(C)C (stereo not given)	inactive	–
Cc1ccc(C)c(C)c1	inactive	–
COc1ccc(S(=O)(=O)N2C(=O)[C@@](c3ccccc3OC)(N3C[C@H](O)C[C@H]3C(=O)N(C)C)c3cc(Cl)ccc32)c(OC)c1	–	46.6 µM (active)
COc1ccc(C)cc1N	inactive	–
CCCCN(CCCC)CCCC	inactive	–
CCCCc1ccc2c(n1)[C@@H](c1ccc(OC)cc1C[C@H](C)C(=O)O)[C@H](C(=O)O)[C@H]2c1ccc2c(c1)OCO2	inactive	–
CCCCCCC(=O)OCC	inactive	–
COc1cc(/C=C/C(=O)CC(=O)/C=C/c2ccc(O)c(OC)c2)ccc1O	inactive	–
CCc1c(C(=O)NN2CCCCC2)nn(-c2ccc(Cl)cc2Cl)c1-c1ccc(Br)cc1	inactive	–
CC(=O)OC/C=C(\C)CCC=C(C)C	inactive	–
CCCCCCOCCO	inactive	–
CCOc1ccc2c(c1)C(C)=CC(C)(C)N2	–	100 µM (active)
CCCCOC(=O)CCCCCCCCC(=O)OCCCC	inactive	–
